Experimental findings from PubChem BioAssay are described below.

Where “and” joins values, the source holds several entries; their conditions need not be identical. Identical values can stand only once. For some of these results: Entries with a potency or affinity are not part of this list. Where a structure was tested more than once in an assay, its records may differ in their call. Calls of active or inactive are those of the source. Unless noted, how the calls were made is not given here.

The nature of assay [1]: liver-stage malaria parasite growth inhibition, primary screen, cell-based, HepG2, luciferase luminescence, HepG2 viability (AID 624349; in the data active means parasite load remaining mostly below about 12%, no sharp cut-off; inactive means mostly above about 10%;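 further: 100% = mean of DMSO negative control wells on the same plate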). The settings on record: P. berghei liver stage in HepG2, luciferase luminescence, concentration not given here; parasite load remaining: stronger effect = lower value; viability: measured here: HepG2 viability without parasites.
The subject of assay [2] is Hepatitis C virus NS3 helicase. The experiment in a line: HCV NS3 helicase inhibitors, primary screen, biochemical, fluorescence polarization, LOPAC1280 library (AID 687035; in the data active means inhibition above about 37%). The settings on record: Purified HCV NS3 helicase, Cy5-dT15 ssDNA binding fluorescence polarization; stronger effect = higher value; concentration not given here.
The nature of assay [3]: Cy5 fluorescence quenching or enhancement artefacts, artefact control for HCV NS3 helicase inhibitor project, biochemical, LOPAC1280 (AID 687037). The settings on record: Cy5-DNA-NS3h complex fluorescence interference counterscreen. Background: Counterscreens check selectivity or assay interference.
The nature of assay [4]: stimulators of nuclear beta-catenin in C2C12, primary screen, imaging, WNT3A-conditioned medium, mouse C2C12, NPC library (AID 1117326; in the data active means nuclear beta-catenin stimulation mostly above about 4.2%, no sharp cut-off; inactive means mostly below about 10%). The settings on record: stronger effect = higher value.
Assay [5] is described as follows: stimulators of insulin release from INS-1E, primary screen, cell-based, 5 mM glucose, NPC library (AID 1117329;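 active means compound raises insulin release from rat beta cells at 5 mM glucose, no numeric limit stated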). The settings on record: rat INS-1E insulin secretion, at 10 µM, stronger effect = higher value.
The nature of assay [6]: growth inhibition of GSK3B-pretreated HCT116 cells – cell-based, CellTiter-Glo, 0.2 to 20 µM (AID 1117336;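 active means compounds lowering colon cancer cell viability after pretreatment blocking the GSK3B kinase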). The settings on record: HCT116 viability after GSK3B inhibitor, at 20 µM, stronger effect = higher value. On the technique in general: In ATP-based viability assays light output follows the ATP content of the culture.
Assay [7] is described as follows: inhibition of endothelial tube formation, primary screen, imaging, VEGF stimulated, CD31 staining, tube area, NPC library (AID 1117340;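 active means compound that reduces growth-factor-driven endothelial tube area in a mixed cell culture, no cutoff stated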). The settings on record: VEGF-stimulated ADSC/ECFC co-culture, at 10 µM, stronger effect = higher value.
Assay [8] can be described thus: glucagon-like peptide 1 release enhancers, primary assay, NCI-H716 cell line, NPC library (AID 1117341;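 active means compound raises GLP1 secretion from the human gut endocrine cells, with no numeric limit stated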). The settings on record: NCI-H716 cells, at 10 µM, stronger effect = higher value.
The nature of assay [9]: HCT116 colon cancer cell growth inhibition, primary screen, CellTiter-Glo luminescence, NPC library (AID 1117342;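 active means compounds that lower survival of HCT116 colon cancer cells in the luminescence readout, no numeric limit stated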). The settings on record: at 20 µM (top of the series).
A short description of assay [10]: CellTiter-Glo luminescent readout of SW480 viability loss, NPC library primary (AID 1117343;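 active means compounds that lower viability of the colon cancer cells in the luminescence readout, with no numeric limit stated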). The settings on record: CellTiter-Glo luminescence; at 20 µM (top of the series).
Assay [11] can be described thus: decreased DLD-1 cellular survival, CellTiter-Glo luminescent readout, NPC compound collection, primary HTS (AID 1117346;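 active means compounds that lower survival of DLD-1 colon cancer cells in the luminescence readout, no cutoff given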). The settings on record: DLD-1 viability, CellTiter-Glo luminescence; at 20 µM (top of the series).
The nature of assay [12]: Cy5 fluorescence interference with SSB-bound oligo, artefact control for HCV NS3 helicase inhibitor project, biochemical, NIH Clinical Collection, E. coli SSB (AID 743268).
Assay [13] concerns Hepatitis C virus NS3 helicase. The assay can be described thus: HCV NS3 helicase inhibitors, primary screen, biochemical, fluorescence polarization, NIH Clinical Collection (AID 743270). The settings on record: NS3 helicase binding to Cy5-dT15 DNA, stronger effect = higher value, concentration not given here. (Fluorescence polarisation rises when a labelled molecule tumbles more slowly, as on binding a larger partner.)

The target of assay [14] is Single-stranded DNA-binding protein (Escherichia coli (strain K12)) (UniProt P0AGE0). The assay can be described thus: E. coli SSB displacement from DNA, counter-screen for HCV NS3 helicase inhibitor project, biochemical, fluorescence polarization, NIH Clinical Collection (AID 743271; in the data active means inhibition above about 28%). The settings on record: stronger effect = higher value, concentration not given here.
Assay [15] can be described thus: fluorescence interference in NS3h assay format, artefact control for HCV NS3 helicase inhibitor project, biochemical, NIH Clinical Collection (AID 743272).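 Further: HCV NS3 helicase with a Cy5 labelled single stranded DNA probe.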 The settings on record: fluorescence interference counterscreen, stronger effect = lower value.
The target in assay [16] is Calcium-dependent protein kinase 1 (Plasmodium falciparum (isolate 3D7)) (UniProt P62344). The experiment in a line: PfCDPK1 kinase inhibitors, biochemical, TCAMS library (AID 1159585; cut-off not given, nearly all actives have IC50 up to about 0.98 µM;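 further: inhibitors leave more ATP so luminescence rises with inhibition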). The settings on record: recombinant PfCDPK1, Kinase-Glo ATP depletion luminescence.
The target of assay [17] is Plasmodium falciparum protein kinase 6 (PK6, PF3D7_1337100) (UniProt Q8IDW1). The assay can be described thus: PfPK6 kinase inhibitors, biochemical, TCAMS library (AID 1159586). The settings on record: recombinant PfPK6, Kinase-Glo ATP depletion luminescence.
Chain of Plasmodium falciparum protein kinase 6 (PK6, PF3D7_1337100) (Q8IDW1 1-305): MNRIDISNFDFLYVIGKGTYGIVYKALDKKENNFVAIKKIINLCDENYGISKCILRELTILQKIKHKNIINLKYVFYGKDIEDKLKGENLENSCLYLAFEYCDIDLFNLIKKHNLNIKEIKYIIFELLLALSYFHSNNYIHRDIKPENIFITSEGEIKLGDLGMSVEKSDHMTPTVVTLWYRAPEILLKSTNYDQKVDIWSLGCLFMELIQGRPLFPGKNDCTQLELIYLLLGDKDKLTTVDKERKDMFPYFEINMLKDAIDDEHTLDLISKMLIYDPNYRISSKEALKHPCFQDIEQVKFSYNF

Chain of Calcium-dependent protein kinase 1 (Plasmodium falciparum (isolate 3D7)) (P62344 whole entry, looked up): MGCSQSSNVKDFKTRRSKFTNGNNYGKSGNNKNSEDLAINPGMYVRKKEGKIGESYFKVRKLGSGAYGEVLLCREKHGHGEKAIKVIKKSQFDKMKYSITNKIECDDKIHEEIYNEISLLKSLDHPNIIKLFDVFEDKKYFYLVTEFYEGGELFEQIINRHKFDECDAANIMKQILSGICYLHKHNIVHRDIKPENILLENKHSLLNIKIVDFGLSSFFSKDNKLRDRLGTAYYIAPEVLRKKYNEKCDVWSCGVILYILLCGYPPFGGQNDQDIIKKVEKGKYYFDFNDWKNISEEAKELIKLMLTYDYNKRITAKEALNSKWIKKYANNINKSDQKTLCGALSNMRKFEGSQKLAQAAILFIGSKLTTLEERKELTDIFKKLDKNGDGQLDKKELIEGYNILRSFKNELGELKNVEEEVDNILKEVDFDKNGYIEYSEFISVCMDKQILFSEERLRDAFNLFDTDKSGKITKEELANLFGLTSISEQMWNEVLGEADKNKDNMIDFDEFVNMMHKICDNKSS

Consider `COC(=O)[C@H]1[C@H]2C[C@@H]3c4[nH]c5cc(OC)ccc5c4CCN3C[C@H]2C[C@@H](OC(=O)c2cc(OC)c(OC)c(OC)c2)[C@@H]1OC`, for which the parasite load remaining in assay [1] is 23.5% (inactive) and 21.7% (inactive) and 13.3% (active). Besides, in assay [1], the viability was 102% and 74.9% and 89.3%. Besides, the inhibition in assay [2] is -4% (inactive). Moreover, in [3], the fluorescence ratio (interference) was 1 (inactive). For the same molecule, the nuclear beta-catenin stimulation in assay [4] (at 10 µM) was 1.8% (inactive); in assay [4] (stimulation, at 2 µM) it was 2.2%. In addition, the insulin secretion stimulation in [5] was -0.3% (inactive). The viability decrease in assay [6] is 24.4% (inactive). The tube area decrease in assay [7] is 22.8% (inactive). The GLP1 secretion stimulation in assay [8] is 3.6% (inactive). In addition, in assay [9], the inhibition of viability is 40.1% (inactive). The viability decrease (inhibition) in [10] is -42% (inactive); in assay [11], 10.4% (inactive).

In the case of `CNC[C@H](O)[C@@H](O)[C@H](O)[C@H](O)CO`, in assay [1], the parasite load remaining was 64.5% (inactive). The viability in [1] is 224%. Also, the nuclear beta-catenin stimulation is -1.8% (inactive) in assay [4] (at 10 µM) and -1.1% in assay [4] (stimulation, at 2 µM). For the same molecule, the insulin secretion stimulation in assay [5] was 0.7% (inactive). Besides, the viability decrease in assay [6] was -9.2% (inactive). The tube area decrease in assay [7] was -17.1% (inactive). Moreover, the GLP1 secretion stimulation in [8] was 10.1% (inactive). The inhibition of viability in [9] is 4.6% (inactive). Also, the values for the viability decrease (inhibition) in [10] and in assay [11] were 0.6% (inactive) and 15.4% (inactive), respectively.

`CCc1c(C)[nH]c2c1C(=O)C(CN1CCOCC1)CC2` (configuration not stated): in assay [1], the parasite load remaining was 36.3% (inactive) and 102% (inactive). For the same molecule, the viability in [1] is 89.9% and 75.4%. Moreover, the inhibition in [2] was -4% (inactive); in [13], -1.36% (inactive); in [14], 1.81% (inactive). The fluorescence ratio (interference) in [3] is 0.9 (inactive). The fluorescence ratio in assay [12] is 1.09 (inactive); in [15], 1.01 (inactive). Besides, the nuclear beta-catenin stimulation is -1.2% (inactive) in assay [4] (at 10 µM) and -0.2% in [4] (stimulation, at 2 µM). Moreover, in [5], the insulin secretion stimulation was 1.8% (inactive). Moreover, the viability decrease in assay [6] was 2.2% (inactive). Moreover, the tube area decrease in assay [7] was -10.5% (inactive). Moreover, in assay [8], the GLP1 secretion stimulation is 5.2% (inactive). In addition, the inhibition of viability in assay [9] is -24.1% (inactive). The viability decrease (inhibition) was -3.8% (inactive) in assay [10] and -11% (inactive) in assay [11].

With `CNCC(O)c1ccc(O)c(O)c1` (configuration not stated), in assay [1], the parasite load remaining was 40.1% (inactive). For the same molecule, the viability in assay [1] turned out to be 89%. Further, the inhibition in assay [2] is 0% (inactive); in [13] it was -1.36% (inactive); in assay [14] it was 15.5% (inactive). In addition, the fluorescence ratio (interference) in assay [3] was 1 (inactive). The fluorescence ratio in assay [12] and in assay [15] was 1.02 (inactive) in each case. Further, the nuclear beta-catenin stimulation was -1.1% (inactive) in [4] (at 10 µM) and -0.9% in [4] (stimulation, at 2 µM). Moreover, the insulin secretion stimulation in [5] was 5.7% (inactive). The viability decrease in assay [6] is 58.5% (active). In assay [7], the tube area decrease is -33.6% (inactive). For the same molecule, the GLP1 secretion stimulation in assay [8] is 2.7% (inactive). Further, in [9], the inhibition of viability is 29% (inactive). Moreover, the viability decrease (inhibition) in assay [10] is 58.9% (active); in [11], 17.7% (inactive).

In the case of `CCCCN(CCCC)CCC(O)c1cc2c(Cl)cc(Cl)cc2c2cc(C(F)(F)F)ccc12` (configuration not stated), the parasite load remaining in assay [1] is 57.2% (inactive). The viability in assay [1] was found to be 69.5%. Besides, the nuclear beta-catenin stimulation in assay [4] (at 10 µM) is 5.2% (inactive); in assay [4] (stimulation, at 2 µM), 0.7%. The insulin secretion stimulation in assay [5] is 0.4% (inactive). Also, in [6], the viability decrease was 99.2% (active). Besides, the tube area decrease in [7] is 96.1% (active). Further, the GLP1 secretion stimulation in [8] was -0.7% (inactive). Also, the inhibition of viability in assay [9] is 105% (active). Moreover, the viability decrease (inhibition) in assay [10] was 131% (active); in assay [11], 100% (active).

In the case of `CCCCc1ccc2nc(NC(=O)OC)[nH]c2c1`, in assay [1], the parasite load remaining is 83.6% (inactive). In assay [1], the viability came to 85.5%. Also, the nuclear beta-catenin stimulation in assay [4] (at 10 µM) is 81.2% (active); in assay [4] (stimulation, at 2 µM), 61.1%. For the same molecule, the insulin secretion stimulation in assay [5] was -1.7% (inactive). Moreover, in assay [6], the viability decrease was 91.7% (active). The tube area decrease in assay [7] is 108% (active). In addition, the GLP1 secretion stimulation in [8] is -5.4% (inactive). The inhibition of viability in assay [9] is 67.5% (active). Moreover, the viability decrease (inhibition) in [10] was 33.8% (inactive); in assay [11] it was 50.6% (active). Also, the outcome in assay [16] and in assay [17] was inactive.

The term viability denotes a read-out of living cells in per cent, often relative to untreated cells. One may read the inhibition as the relative decrease from the control value, in per cent.
